High-throughput results (PubChem BioAssay)
Hits are enriched below; roughly 2.4% of the tested compounds scored in any of these assays.
D2 PAM-1: positive allosteric modulators of human D2 dopamine receptor; potentiation, % at 10 µM; HEK293 T-REx D2, calcium flux, EC20 dopamine potentiation; actives 0.34% (n = 340,000);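 active = potentiation over 3 SD above the plate norm, cut at about 30% in these data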
Target sequence (P14416 whole entry, looked up): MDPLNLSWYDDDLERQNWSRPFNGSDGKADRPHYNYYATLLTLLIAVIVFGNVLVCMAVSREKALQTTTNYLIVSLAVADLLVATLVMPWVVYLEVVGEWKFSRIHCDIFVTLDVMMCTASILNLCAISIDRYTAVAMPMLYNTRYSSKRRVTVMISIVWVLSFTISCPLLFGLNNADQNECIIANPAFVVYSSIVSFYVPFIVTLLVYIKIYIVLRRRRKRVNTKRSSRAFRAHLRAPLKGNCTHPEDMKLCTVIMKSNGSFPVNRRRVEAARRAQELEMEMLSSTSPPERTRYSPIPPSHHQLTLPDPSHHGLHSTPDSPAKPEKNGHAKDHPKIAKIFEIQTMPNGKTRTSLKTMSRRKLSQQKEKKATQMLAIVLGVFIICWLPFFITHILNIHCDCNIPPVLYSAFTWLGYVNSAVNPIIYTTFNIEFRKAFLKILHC
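Tetracycline-induced Hek293 Trex D2 cells, force-coupled to calcium, loaded with no-wash calcium dye. Compound added with 180 s kinetic read for agonism, then EC20 dopamine and a further 180 s read for potentiation.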
D2 ag-1: D2 dopamine receptor (human) agonism; actives 0.53% (n = 340,000); HEK293 T-REx D2 cells, calcium flux agonist mode; P14416; AID 485358; activation, % at 2 µM;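 active = activation over 3 SD above normal in the single-dose calcium agonist read, cut at about 30% in these data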
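Tetracycline-induced HEK293 Trex cells with D2 receptor force-coupled to calcium signaling, plated overnight at 30 C and loaded with no-wash calcium dye. Calcium flux read kinetically for 180 s after compound addition; responses flag agonists.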
D2 PAM-2: human D2 receptor positive allosteric modulation; P14416; DiscoveRx D2 beta-arrestin cells, luminescence, 90 min; 100% = 57 uM dopamine signal; potentiation, % (no concentration beside the values); actives 0.23% (n = 360,000); AID 624464; in the data active = potentiation above about 50%; inconclusive = mostly about 30% to 49%
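PathHunter beta-arrestin assay in DiscoveRx D2 cells. Compounds were added with an EC20 of dopamine (50 nM final) for 90 min at 37 deg C. Luminescence was read 1 h after detection reagent, with 57 uM dopamine as the EC100 control.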
D2 antag: antagonizes the human D2 dopamine receptor | P14416 | HEK293 TREx D2 cells, calcium flux, dopamine EC80 | AID 485344 | inhibition, % at 10 µM | actives 2% (n = 340,000); in the data active = inhibition above about 30%; inactive = below that, where a call was filed
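Overnight-induced (tetracycline, 30 C) HEK293 T-REx cells carrying force-coupled D2 receive a no-wash calcium dye, then compound, then EC80 dopamine at 180 s; signals are read kinetically throughout.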
D2 ag-2: agonists of human D2 dopamine receptor (beta-arrestin); DiscoveRx PathHunter D2 beta-arrestin, luminescence, 90 min; 100% = 57 uM dopamine signal; P14416; actives 0.084% (n = 360,000); AID 624465; activation, % (no concentration beside the values); in the data active = activation above about 40%; inconclusive = between about 15% and that limit
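Agonist mode: compounds alone added to overnight-plated D2 PathHunter cells for 90 min at 37 C, with 57 uM final dopamine (EC100) defining full response. Beta-arrestin recruitment detected by chemiluminescent reagent, read after 1 h at ambient temperature.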
Hits are given with their value; n = inactive; u = inconclusive; x = not tested or not shown.

SMILES | D2 PAM-1 | D2 ag-1 | D2 PAM-2 | D2 antag | D2 ag-2
Cc1ccc(CN(C(=O)c2ccc(OCC(C)C)cc2)c2ccccn2)o1 | n | n | x | x | x
COCC(=O)NC1CC2CCCC(C1)N2Cc1ccccc1 (configuration not stated) | n | n | n | 42 | n
CN(C)c1ccc(CNC(=O)CN2C(=O)CCn3nc(-c4cn(C)c5ccccc45)cc32)cc1 | n | n | x | x | x
CC(C)c1onc(C(=O)Nc2cccc(O)c2)c1[N+](=O)[O-] | n | n | n | n | n
Cc1cc(N2CCC(C(=O)Nc3ccc(F)cc3F)CC2)n2nc(C)c(-c3ccc(Cl)cc3)c2n1 | n | n | x | x | x
COc1ccc(CCNC(=O)c2ccc3c(c2)N(Cc2ccccc2Cl)C(=O)c2ccccc2S3)cc1OC | n | n | x | x | x
COc1cccc(-n2c(=O)c3c(C)c(C(=O)N(C)C)sc3n(CC(=O)NCC3CCCO3)c2=O)c1 (configuration not stated) | n | n | n | 41 | n
CCN(CC)C(=O)c1sc2c(c1C)c(=O)n(-c1ccccc1)c(=O)n2Cc1c(C)cc(C)cc1C | n | n | x | x | x
COCCCn1c(C)cc(C(=O)COC(=O)CCc2nc3ccccc3c(=O)[nH]2)c1C | n | n | n | 30.5 | n
Oc1ccc(-c2nc(-c3ccc(O)c(O)c3)cs2)cc1 | n | n | 50 | n | n
O=C(CN1C(=O)C(c2ccc(F)cc2)=NC12CCCCCC2)Nc1ccccc1Cl | n | n | x | x | x
COc1ccc(C(=O)NCc2cnn(C)c2)cc1OC1CCN(C(C)C)CC1 | n | n | n | n | n
CCC1ON(c2ccccc2)C2c3nc4ccccc4n3CC12 (configuration not stated) | n | n | n | 36 | n
COCCn1c(SCC(=O)Nc2ccccc2OC)nc2ccccc21 | n | n | n | 35 | n
OCCCNc1ncnc2sc3c(c12)CCN(Cc1ccccc1)C3 | n | n | n | n | n
O=C(Nc1ccccc1)C1COc2ccccc2O1 (configuration not stated) | n | n | n | n | n
COc1ccc(Br)cc1CNC(=O)CN1C(=O)c2cccnc2Oc2ccc(C)cc21 | n | n | x | x | x
CC1(c2ccc3noc(-c4ccccc4)c3c2)OCCO1 | n | n | 58 | n | n
COc1cccc(N2CCN(CC(=O)Nc3nnc(-c4ccccc4)s3)CC2)c1 | n | n | n | n | n
O=C(N/N=C/c1cc(Br)cs1)c1c[nH]c2ccccc12 | n | n | n | n | n
Cc1cccc(C)c1NC(=O)c1oc2c(c1C)-c1nn(Cc3ccccc3)cc1CC2 | n | n | x | x | x
CCOc1cc(/C=C2\SC(=S)N(Nc3ccccc3)C2=O)ccc1O | n | n | n | 35 | n
c1ccc2sc(-c3ccc4c(c3)OCO4)nc2c1 | 31 | n | n | n | n
CCOC(=O)C1=CN(Cc2ccc(OC)cc2)C=C(C(=O)OCC)C1c1cccs1 | n | n | n | 42 | n
C=CCn1c(Sc2ccccc2)nc2c1c(=O)[nH]c(=O)n2C | n | n | n | n | n
SMILES | D2 PAM-1 | D2 ag-1 | D2 PAM-2 | D2 antag | D2 ag-2
Cc1cc(NC2CCCCC2)nc2ccccc12 | n | n | n | 44.0 | n
CCC(=O)OCC(=O)Nc1ccc(OC)cc1[N+](=O)[O-] | n | n | n | n | n
COc1cc(NC(=O)c2nnn(CC(=O)Nc3cc(C)ccc3C)c2N)cc(OC)c1 | n | n | x | x | x
O=C(c1ccc(=O)[nH]c1)N1CCN(S(=O)(=O)c2ccc(Cl)cc2)CC1 | n | n | n | n | n
CCOc1ccccc1NC(=O)CSc1nnnn1-c1ccccc1 | n | n | n | 31 | n
O=C1C=C(c2ccccc2)CC(c2cccs2)C1n1cnc([N+](=O)[O-])c1 (configuration not stated) | n | n | n | n | n
O=C(Nc1ccc2nc3n(c(=O)c2c1)CCCCC3)c1ccccc1[N+](=O)[O-] | n | n | n | 30.2 | n
CCC(=O)N1CCc2cc(Br)cc(S(=O)(=O)NCCc3ccc(C)cc3)c21 | n | n | x | x | x
CCCc1ccc(OCc2ccc(C(=O)N3CCSCC3)o2)cc1 | n | n | n | 39 | n
CCOC(=O)c1c(NC(=O)C(C)Sc2cn(CCNC(=O)c3ccc(OC)cc3)c3ccccc23)sc2c1CCC2 (configuration not stated) | x | n | x | x | x
COc1ccc(OC)c(CN2CCN(Cc3cccc4ccccc34)CC2)c1 | n | n | n | 71.0 | n
CCOC(=O)CCCc1c[nH]c2ccccc12 | n | n | n | n | n
COc1ccccc1N1CCN(Cc2cc3c(cc2[N+](=O)[O-])OCO3)CC1 | n | n | n | 51.6 | n
Cc1cc(Cl)ccc1NC(=O)CN1C(=O)COc2ccc(S(=O)(=O)N3CCC(C)CC3)cc21 | n | n | x | x | x
CCN1CCCC(NC(=O)c2cc([N+](=O)[O-])ccc2OC)C1 (configuration not stated) | n | n | n | 38.5 | n
CC1=C(C)/C(=N\OS(=O)(=O)c2ccc(C)cc2)C=CC1=O | n | x | 67.0 | x | 48.1
Cc1ccccc1CS(=O)(=O)CCC(=O)NCCCN1CCN(c2ccccc2F)CC1 | n | 43 | n | 55 | n
N#Cc1ccc(CSc2nc(N)cc(=O)[nH]2)cc1 | n | n | n | n | n
CNC(=O)c1ccc(NC(=O)C2CCN(S(=O)(=O)c3cccc(C(F)(F)F)c3)CC2)cc1 | n | n | n | 30.3 | n
COC(=O)c1ccccc1NC(=O)NCc1ccc2c(c1)OCO2 | n | n | n | 34.4 | n
COc1ccc(NC(=S)N(CCCN2CCOCC2)C(C)c2cc3cccc(OC)c3o2)cc1 (configuration not stated) | n | n | n | 35 | n
Cn1c(=O)c2cn3ncccc3c2n(C)c1=O | n | n | x | n | x
CCc1cccc(NC(=O)COC(=O)/C=C/c2cccs2)c1 | n | n | n | 31 | n
O=c1c2cc(NC(=S)NCCCN3CCC(Cc4ccccc4)CC3)ccc2nc2n1CCCCC2 | n | n | n | 51.8 | n
CC1(C(=O)NC2CCCCC2)Cc2ccccc2C(=O)N1Cc1ccc(Cl)cc1 (configuration not stated) | n | n | x | x | x
SMILES | D2 PAM-1 | D2 ag-1 | D2 PAM-2 | D2 antag | D2 ag-2
Cc1onc(-c2ccccc2)c1C(=O)NNC(=S)NC(=O)c1ccc(Cl)cc1Cl | n | 32 | n | 30 | n
O=C1C=C(c2ccccc2)C[C@H](c2cccs2)[C@H]1n1nnc([N+](=O)[O-])n1 | n | x | 57.8 | x | n
C=CCN(c1ccccc1)S(=O)(=O)c1cccc(C(=O)Nc2nnc(SCC)s2)c1 | n | n | n | 43 | n
CC(C)NC(=O)CSc1nc2ccccc2c(=O)n1Cc1ccc(C(=O)NC(C)C)cc1 | n | n | x | x | x
Cc1cc(=O)[nH]c(N/N=C/c2ccc(-c3ccc(F)cc3)o2)n1 | n | n | n | 48.3 | n
CCN1c2ccccc2-c2nc(SCC(=O)Nc3cc(F)ccc3F)ncc2S1(=O)=O | n | n | x | x | x
